Where “and” joins values, the source holds several entries; their conditions need not be identical. Equal values may be shown once. Calls of active or inactive are those of the source.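 How the source made its calls, unless noted: active means compounds whose cell count with miR-34 switched on is under 0.7 times the count with it off; inactive means the rest.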
Tests used:
[1] = P. berghei load reduction in hepatocytes – cell-based, HepG2, luciferase luminescence, HepG2 viability, primary screen (AID 624349; in the data active means parasite load remaining mostly below about 12%, no sharp cut-off; inactive means mostly above about 10%;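 further: 100% = mean of DMSO negative control wells on the same plate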); details: P. berghei liver stage in HepG2, luciferase luminescence, concentration not given here; parasite load remaining: stronger effect = lower value; viability: measured here: HepG2 viability without parasites
[2] = viability loss with induced miR-34 in A549 – imaging, A549 dox-inducible miR-34, nuclei and caspase counts, primary screen (AID 1347080); details: A549 miR-34 inducible, Hoechst nuclei count, 48 h
[3] = compounds altering viability of human ES cells (AID 493140; call rule not given here;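 further: cells exposed to compounds for four days before counting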); details: human embryonic stem cell survival screen; stronger effect = higher value
[4] = stronger effect = lower value, cell number ratio, induced over uninduced
[5] = measured here: relative caspase fold change +Dox/-Dox
[6] = measured here: total cells with miR-34 induction, stronger effect = lower value
[7] = measured here: total cells without miR-34 induction

For `CC/C=C\C/C=C\C/C=C\C/C=C\C/C=C\CCCC(=O)OCC`, the parasite load remaining [1] was 31% (inactive), the viability [1] was 94% and the fold change [2, 4] was 1.01 (inactive). The fold change [2, 5] was 1.98, the cell count [2, 6] was 11500 and the cell count [2, 7] was 11400.

In the case of `CCCCCCCC/C=C\CCCCCCCCOC[C@H](COP(=O)([O-])OCC[N+](C)(C)C)OC(C)=O`, the survival [3] is reported as 95.4 (inactive), the fold change [2, 4] is reported as 0.905 (inactive) and the fold change [2, 5] is reported as 1.27. It also gave a cell count [2, 6] of 6070 and a cell count [2, 7] of 6700.

For `CCC(=O)OC1(C(=O)CCl)[C@@H](C)C[C@H]2[C@@H]3CCC4=CC(=O)C=C[C@]4(C)[C@@]3(F)[C@@H](O)C[C@@]21C` (some centres not stated), the survival [3] was 2.5 (inactive), the parasite load remaining [1] was 141% (inactive) and the viability [1] was 94.7%. The fold change [2, 4] was 0.789 (inactive), the fold change [2, 5] was 1.5 and the cell count [2, 6] was 5850. For the same molecule, the cell count [2, 7] was 7420.

In the case of `COc1ccc2c3c([nH]c2c1)[C@H]1C[C@H]2[C@H](C[C@@H](O)[C@H](OC)[C@H]2C(=O)O)CN1CC3`, the survival [3] is reported as 7.42 (inactive), the parasite load remaining [1] is reported as 113% (inactive) and the viability [1] is reported as 75.4%. The fold change [2, 4] was 0.96 (inactive), the fold change [2, 5] was 0.581 and the cell count [2, 6] was 9000. It also gave a cell count [2, 7] of 9370.

For `C=Cc1c(C)c2cc3nc(cc4[nH]c(cc5nc(cc1[nH]2)C(C)=C5CCC(=O)O)c(CCC(=O)O)c4C)[C@@]1(C)C3=CC=C(C(=O)OC)C1C(=O)OC` (some centres not stated), the parasite load remaining [1] was 82.4% (inactive), the viability [1] was 67.8% and the fold change [2, 4] was 0.97 (inactive). The fold change [2, 5] was 1.04, the cell count [2, 6] was 9050 and the cell count [2, 7] was 9330.

With `CCCCC/C=C\C[C@@H](O)/C=C/C=C\C/C=C\CCCC(=O)O` the survival [3] was 89.3 (inactive), the fold change [2, 4] was 0.841 (inactive) and the fold change [2, 5] was 1.54. The cell count [2, 6] was 4740 and the cell count [2, 7] was 5630.

In the case of `CCCCCCCCCCCCCCC[C@@H](O)[C@H](CO)NC(C)=O`, the survival [3] is reported as 81.5 (inactive), the fold change [2, 4] is reported as 1.08 (inactive) and the fold change [2, 5] is reported as 1. For the same molecule, the cell count [2, 6] was 5490 and the cell count [2, 7] was 5090.

For `COC(C)(C)CCCC(C)C/C=C/C(C)=C/C(=O)O` (configuration not stated), the survival [3] was 91.1 (inactive), the fold change [2, 4] was 0.916 (inactive) and the fold change [2, 5] was 0.969. It also gave a cell count [2, 6] of 5680 and a cell count [2, 7] of 6210.

For `CCC1OC(=O)[C@H](C)C(=O)[C@H](C)[C@@H](OC2O[C@H](C)C[C@H](N(C)C)[C@H]2O)[C@](C)(OC)C[C@@H](C)C(=O)[C@H](C)[C@H]2N(CCCCn3cnc(-c4cccnc4)c3)C(=O)OC12C` (some centres not stated), the parasite load remaining [1] was 141% (inactive) and 312% (inactive), the viability [1] was 91.8% and 96.9% and the fold change [2, 4] was 0.904 (inactive). For the same molecule, the fold change [2, 5] was 2.11, the cell count [2, 6] was 11200 and the cell count [2, 7] was 12400.

With `Nc1ncnc2c1c(I)cn2[C@@H]1O[C@H](CO)[C@H](O)C1O` (some centres not stated) the parasite load remaining [1] was 129% (inactive), the viability [1] was 64.4% and the fold change [2, 4] was 1.01 (inactive). For the same molecule, the fold change [2, 5] was 0.838, the cell count [2, 6] was 1250 and the cell count [2, 7] was 1240.

For `CCC(C)N1CCC2(CC1)N=c1c(c3c4c5c(C)c(O)c3c(O)c1=NC(=O)/C(C)=C/C=C/[C@H](C)[C@H](O)[C@@H](C)[C@@H](O)[C@@H](C)[C@H](OC(C)=O)[C@H](C)[C@@H](OC)/C=C/O[C@@](C)(O5)C4=O)N2` (some centres not stated), the parasite load remaining [1] was 81.4% (inactive), the viability [1] was 74.8% and the fold change [2, 4] was 0.966 (inactive). The fold change [2, 5] was 0.766, the cell count [2, 6] was 8510 and the cell count [2, 7] was 8810.

For `O=C(O)CCC/C=C\C[C@H]1C(=O)C[C@@H](O)[C@@H]1/C=C/[C@@H](O)CCc1ccccc1`, the survival [3] was 102 (inactive), the fold change [2, 4] was 0.93 (inactive) and 0.922 (inactive) and the fold change [2, 5] was 1.16 and 1.61. For the same molecule, the cell count [2, 6] was 5630 and 5680 and the cell count [2, 7] was 6050 and 6160.

For `S=C(NC1CCCCC1)N1CCC(C2C=NC=N2)CC1` (configuration not stated), the survival [3] was 6.25 (inactive), the parasite load remaining [1] was 49.2% (inactive) and the viability [1] was 96.4%. The fold change [2, 4] was 0.857 (inactive), the fold change [2, 5] was 1.52 and the cell count [2, 6] was 8240. For the same molecule, the cell count [2, 7] was 9620.

In the case of `CCCCC[C@H](O)/C=C/[C@@H]1[C@H]2C/C(=C/CCCC(=O)O)O[C@H]2C[C@H]1O`, the survival [3] is reported as 102 (inactive), the fold change [2, 4] is reported as 1.05 (inactive) and the fold change [2, 5] is reported as 1.16 and 1.02. The cell count [2, 6] was 6320 and 6530 and the cell count [2, 7] was 6040 and 6220.

For `O=C(O)C1(O)C[C@H](O)C(O)[C@@H](O)C1` (some centres not stated), the parasite load remaining [1] was 88.4% (inactive), the viability [1] was 72.5% and the fold change [2, 4] was 0.922 (inactive). For the same molecule, the fold change [2, 5] was 0.931, the cell count [2, 6] was 8930 and the cell count [2, 7] was 9680.

With `O=c1cc(-c2ccc(O)cc2)oc2c(C3O[C@H](CO)[C@@H](O)[C@H](O)[C@H]3O)c(O)cc(O)c12` (some centres not stated) the survival [3] was 3.5 (inactive), the parasite load remaining [1] was 96.7% (inactive) and the viability [1] was 101%. The fold change [2, 4] was 0.841 (inactive), the fold change [2, 5] was 1.12 and the cell count [2, 6] was 8230. The cell count [2, 7] was 9780.

With `CC(C)=CCC/C(C)=C/CC1=C(C)C(=O)c2ccccc2C1=O` the parasite load remaining [1] was 76.4% (inactive), the viability [1] was 75.8% and the fold change [2, 4] was 0.983 (inactive). It also gave a fold change [2, 5] of 0.847, a cell count [2, 6] of 6780 and a cell count [2, 7] of 6900.

In the case of `CNS(=O)(=O)c1ccc(NC(=O)c2ccccc2C(=O)O)cc1` (tested in a mixture with another compound), the parasite load remaining [1] is reported as 59.7% (inactive), the viability [1] is reported as 106% and the fold change [2, 4] is reported as 0.903 (inactive). The fold change [2, 5] was 3.2, the cell count [2, 6] was 11500 and the cell count [2, 7] was 12700.

With `CCOC(=O)[C@H](CCc1ccccc1)N[C@@H](C)C(=O)N1C(C(=O)O)C[C@@H]2CCC[C@@H]21` (some centres not stated) the survival [3] was 13.5 (inactive), the parasite load remaining [1] was 66.3% (inactive) and the viability [1] was 72.7%. The fold change [2, 4] was 0.971 (inactive), the fold change [2, 5] was 0.659 and the cell count [2, 6] was 9850. For the same molecule, the cell count [2, 7] was 10100.

With `CN1CC[C@]23c4ccccc4N[C@H]1[C@]21CCN(C)[C@H]3Nc2ccccc21` the parasite load remaining [1] was 122% (inactive), the viability [1] was 96.8% and the fold change [2, 4] was 0.926 (inactive). The fold change [2, 5] was 1.16, the cell count [2, 6] was 9800 and the cell count [2, 7] was 10600.

In the case of `Clc1cnccn1`, the survival [3] is reported as 4.25 (inactive), the parasite load remaining [1] is reported as 81.6% (inactive) and the viability [1] is reported as 71.5%. The fold change [2, 4] was 0.949 (inactive), the fold change [2, 5] was 0.524 and the cell count [2, 6] was 9270. The cell count [2, 7] was 9770.

In the case of `C[C@H]1c2cccc(O)c2C(O)=C2C(=O)C3(O)C(O)=C(C(N)=O)C(=O)[C@@H](N(C)C)[C@@H]3[C@@H](O)[C@@H]21` (some centres not stated), the survival [3] is reported as 3.25 (inactive), the parasite load remaining [1] is reported as 62.9% (inactive) and the viability [1] is reported as 97.2%. The fold change [2, 4] was 0.641 (active), the fold change [2, 5] was 1.76 and the cell count [2, 6] was 4060. It also gave a cell count [2, 7] of 6330.

For `CCC(NC(C)C)C(O)c1ccc(O)c2[nH]c(=O)ccc12` (configuration not stated), the parasite load remaining [1] was 40.1% (inactive), the viability [1] was 98.2% and the fold change [2, 4] was 0.908 (inactive). It also gave a fold change [2, 5] of 1.47, a cell count [2, 6] of 11700 and a cell count [2, 7] of 12900.

In the case of `Oc1cccc(-c2nc(N3CCOCC3)c3sccc3n2)c1`, the parasite load remaining [1] is reported as 50.9% (inactive), the viability [1] is reported as 83.2% and the fold change [2, 4] is reported as 0.851 (inactive). For the same molecule, the fold change [2, 5] was 0.61, the cell count [2, 6] was 2340 and the cell count [2, 7] was 2750.

For `CO[C@H]1CC(O[C@@H]2/C(C)=C/C[C@@H]3C[C@@H](C[C@]4(CC[C@H](C)[C@@H](C5CCCCC5)O4)O3)OC(=O)[C@@H]3C=C(C)/C(=N/O)[C@H]4OC/C(=C\C=C\[C@@H]2C)[C@]43O)O[C@@H](C)C1O` (some centres not stated), the parasite load remaining [1] was 170% (inactive) and 47% (inactive), the viability [1] was 86.8% and 106% and the fold change [2, 4] was 0.877 (inactive). For the same molecule, the fold change [2, 5] was 3.74, the cell count [2, 6] was 9710 and the cell count [2, 7] was 11100.

With `CCCCCCCC/C=C\CCCCCCCC(=O)OCC(CO)OC(=O)CCCCCCC/C=C\CCCCCCCC` (configuration not stated) the survival [3] was 88.4 (inactive), the fold change [2, 4] was 1.01 (inactive) and the fold change [2, 5] was 1.34. The cell count [2, 6] was 5020 and the cell count [2, 7] was 4970.

For `CCCCCCCCCCCCCCCC(=O)NCCc1ccc(O)c(O)c1`, the survival [3] was 69.7 (inactive), the fold change [2, 4] was 0.93 (inactive) and the fold change [2, 5] was 0.624. For the same molecule, the cell count [2, 6] was 5560 and the cell count [2, 7] was 5980.

With `CCCCCCCCCCCCCCCCCCOC[C@@H](O)COP(=O)([O-])OCC[N+](C)(C)C` the survival [3] was 71.2 (inactive), the fold change [2, 4] was 0.968 (inactive) and the fold change [2, 5] was 0.597. It also gave a cell count [2, 6] of 5980 and a cell count [2, 7] of 6180.

With `CC(C)[N+]1(C)[C@@H]2CC[C@@H]1CC(OC(=O)C(CO)c1ccccc1)C2` (some centres not stated) the parasite load remaining [1] was 92% (inactive), the viability [1] was 107% and the fold change [2, 4] was 0.845 (inactive). It also gave a fold change [2, 5] of 1.32, a cell count [2, 6] of 9220 and a cell count [2, 7] of 10900.

From PubChem BioAssay
